Measured values: ChEMBL document CHEMBL3988442, “University of Dundee, Small-Polar-MMV Screening Library” (2021)
Among all 38,000 compounds or so, about 1,200 (3.2%) showed an effect of 50% or more. The median lay at about -58%. This is one part of a sample in which strong results are shown more often than they occur.

Tested on: Plasmodium falciparum
Assay: Calibr Malaria Delayed Death Assay SOP
Assay type: functional, organism-based
Design: scale not given: in the data most compounds retested in dose-response had high values
Settings: concentration 4.99e-06 (unit not given; other assays of the set use mol/L)

Row | SMILES | Percent Effect
1 | CN(C(=O)c1cccnc1)C1CCCN(CCc2ccccc2)C1 (stereo not given) | -66.95%
2 | Cl.OC(CNCc1ccccc1C(F)(F)F)c1ccccc1 (stereo not given) | 81.89%
3 | CCn1cc(Br)c(C(=O)NCc2ccccc2)n1 | -62.24%
4 | Cc1nc(C2CCCNC2)cc(N(Cc2nccn2C)C2CC2)n1 (stereo not given) | 7.981%
5 | COc1ccc(CN2CCC3(CCCN(c4ncc(F)cn4)C3)C2)cc1.O=C(O)C(F)(F)F (stereo not given) | 86.34%
6 | Cc1cc(CC(=O)NC2CCCN(c3ccccc3Cl)C2=O)n[nH]1 (stereo not given) | -141.2%
7 | Cn1nc(CN2CCCC2)c2c1CN(CC1CC1)CC2.O=C(O)C(F)(F)F.O=C(O)C(F)(F)F | -21.27%
8 | CCc1nc(CN2CCCC2C(=O)NC)cs1 (stereo not given) | -71.78%
9 | COc1ccc(C(=O)N2CCC(Nc3cccnn3)CC2)cn1 | -79.23%
10 | Cc1nc[nH]c1-c1nccn1CCN1CCCC1=O | -100.3%
11 | C[C@]1(O)CCN(Cc2c[nH]cn2)C[C@@H]1Oc1cccc(F)c1 | -164.2%
12 | Cn1ccnc1CCNC(=O)C1CCCN(Cc2cccc(F)c2)C1 (stereo not given) | 58.15%
13 | O=C1CC(c2ccc(C(=O)O)cc2)c2c(sc3c2CCCC3)N1 (stereo not given) | -5.696%
14 | CC(NC(=O)c1ccc(Cl)cc1)c1nnc(SCC(=O)O)n1C (stereo not given) | -106.5%
15 | Cc1ncoc1C(=O)N1CC[C@@H](O)[C@@H](O)[C@H](N2CCC(F)(F)CC2)C1 | -177.2%
16 | CCC[C@H]1CN(S(=O)(=O)c2ccccc2)C[C@@H]1N | 16.03%
17 | CC1CCC(NC(=O)NCC(C)(C)CCS(C)(=O)=O)CC1 (stereo not given) | -129.7%
18 | CCNC(=O)CN1CCC(OCC2CCCO2)CC1 (stereo not given) | -42.16%
19 | COc1cccc(CNC2CCCOc3cc(C)ccc32)n1 (stereo not given) | 67.49%
20 | Cc1cc(C)c(CNC(=O)C(C)Oc2ccccc2F)c(=O)[nH]1 (stereo not given) | -101.9%
21 | Cc1cccc(-c2[nH]ncc2CNCC2CCN(CC(C)O)CC2)c1 (stereo not given) | -49.15%
22 | CNc1cncc(C2CCCN2Cc2ccnc(N3CCCC3)n2)n1 (stereo not given) | -40.21%
23 | O=C1Nc2ccccc2/C1=C1\CCCCN1 | -131%
24 | COc1nn(C)cc1-c1nnc(SCc2cccnc2)n1C | -46.9%
25 | Cc1ncc(CN(C)CC(O)c2ccc(OC(F)(F)F)cc2)s1 (stereo not given) | 62.45%
26 | O=C(c1cccc(CNS(=O)(=O)c2ccccc2F)c1)N1CCCC1 | -96.06%
27 | O=S(=O)(c1ccc(F)cc1Cl)N1CCCC1c1ccncc1 (stereo not given) | -22.12%
28 | COC(=O)N1CCCN(Cn2nc(C)c(Br)c2C)CC1 | -78.94%

Row | SMILES | Percent Effect
29 | O=C(c1ccn(-c2ccc(F)cc2)n1)N(CCO)Cc1cccnc1 | -20.41%
30 | Cc1n[nH]c(C)c1CNC(=O)N1CCCC(Cc2nccn2C)C1 (stereo not given) | -135.2%
31 | Cc1cc(N2CCCC(N(C)C)C2)n2nccc2n1 (stereo not given) | -65.48%
32 | O=C(Cc1cccs1)N1CCn2cc(Cn3cccn3)nc2C1.O=C(O)C(F)(F)F | -86.13%
33 | CCn1c(SCC(=O)O)nnc1C(C)NC(=O)c1ccc(Cl)cc1 (stereo not given) | -146.1%
34 | COc1ccc(-c2cc(C3(O)CCOC(C)(C)C3)on2)cc1 (stereo not given) | -20.9%
35 | CCN1Cc2nc(OC)c(CNC(=O)C3CCCN(C)C3)cc2C1=O (stereo not given) | -47.23%
36 | CC(=O)N1CCCN(C(=O)c2cnn(C(C)(C)C)c2C)CC1 | -71.74%
37 | O=C(O)C(F)(F)F.O=C(c1c[nH]cn1)N1CCC(F)(F)C2(CCN(c3cccc(F)c3)C2)C1 (stereo not given) | 85.76%
38 | COc1ccc(CN2CCC(C(N)=O)C2)c(Br)c1OC (stereo not given) | -101%
39 | CC(C)CC(NC(=O)c1ccn(C)c(=O)c1)c1ccccc1 (stereo not given) | -106.6%
40 | CNS(=O)(=O)CCCN1CCCC1c1cc(C)on1 (stereo not given) | -107.9%
41 | CC(=O)Nc1ccc(CNCC(O)c2ccc(C)cc2)cc1 (stereo not given) | -93.75%
42 | COc1ccc(S(=O)(=O)NCCn2cnc(C)cc2=O)cc1C | -119.1%
43 | Cc1cc(F)ccc1CN1CCCC(O)(CN2CCCC2)C1 (stereo not given) | 66.53%
44 | C[C@@H]1CN(c2nc3c(cc2C(N)=O)CCC3)C[C@@]1(O)C1CCC1 | -102.5%
45 | O=C(CN1C=Nc2ccccc2S1(=O)=O)NCc1ccccc1F | -61.62%
46 | OC1CCN(Cc2ccc(CNc3ccc(Cl)cn3)cc2)CC1 | -61.51%
47 | CCN(Cc1ccncc1)C(=O)CCn1c(C)cc2ccccc21 | 55.24%
48 | O=C(NCc1nnc2n1CCCC2)c1cn(-c2ccccc2)nn1 | -72.42%
49 | O=C(O)C(F)(F)F.O=C(O)C(F)(F)F.c1coc(CN2C[C@@H]3OCCN(CC4CCCO4)[C@@H]3C2)c1 (stereo not given in full) | -57.01%
50 | O=C(C1CCCO1)N1CCCC2(CCN(c3cccnc3)CC2)C1.O=C(O)C(F)(F)F (stereo not given) | -72.8%
51 | C1CCC(c2nc3c(c(N4CC(N5CCOCC5)C4)n2)CCNCC3)C1 | -121.5%
52 | CN1CCO[C@@H]2CN(S(=O)(=O)c3ccc(F)cc3)CC[C@@H]2C1.O=C(O)C(F)(F)F | 61.54%
53 | CCC(C)NC(=O)c1cccc(CNCc2csc(C(C)C)n2)c1 (stereo not given) | 46.44%
54 | CN1CCCC1CNC(=O)CCCOCc1ccccc1 (stereo not given) | -50.92%
55 | CN(Cc1cnn(C)c1)C(=O)CCc1ccc2c(c1)OCO2 | -45.89%
